Experimental data: the OligoGym collection

These sequences were tested against F2R (assay: pooled miR-30 sensor sort-seq; sequence = guide strand). Conditions: shRNA.
Also: reference of the scale not given here.

In order of falling sensor-assay potency score (higher = more potent):
1. TTCCTGAGAAGAAATGACCGGG  0.496
2. TTTCATGGTCATTACCTCCTAG  0.0335
3. TTACTTGCCATCAACTGCCCAC  -0.043
4. TAACACCGTCATCTCGTCCTGT  -0.174
5. TAATAGCTGATCTTAAAGGGGA  -0.239
6. ACAAACAGCACATCTGCCGTGG  -0.289
7. TTGGCTTATGTGTACAGTGTGT  -0.314
8. TAGGATATCACATTCTGCTTTG  -0.448
9. TTATTCAGGTTACTAGAGCAGG  -0.622
10. ATAGACACATAACAGACCGTGG  -0.63
11. TATCACATTCTGCTTTGCCAGT  -0.848
12. TACACATACATCACACTCTATG  -1.1

The sequences below were run against FABP1 in the same assay as above. Conditions: shRNA.

In order of falling sensor-assay potency score (higher = more potent):
1. TTTATTGTCACCTTCCAACTGA  0.758
2. TCTTGAAGACAATGTCACCCAA  0.0461
3. TTGAGTTCGGTCACAGACTTGA  -0.0189
4. ATTCTCTTGAAGACAATGTCAC  -0.0218
5. TCCAACTGAACCACTGTCTTGA  -0.148
6. TTTTTGAAAGTTGTCACCAGTT  -0.333
7. AACCACTGTCTTGACTTTCTCC  -0.372
8. TGAACCACTGTCTTGACTTTCT  -0.394
9. TTTTGGATCACTTTGGACCCAG  -0.408
10. ACTGTCTTGACTTTCTCCCCTG  -0.45
11. TTTTGAAAGTTGTCACCAGTTT  -0.569
12. TTATTGTCACCTTCCAACTGAA  -0.686
13. TGAACTTGAAGTGCTTCCCATT  -0.823
14. TTTCCTGGCTCTGCAGTTGGTA  -0.913
15. TTTGAAAGTTGTCACCAGTTTA  -0.997
16. TTGAAGACAATGTCACCCAATG  -1.17
17. TTCCAACTGAACCACTGTCTTG  -1.23
18. TTCCGGCAGACCGATTGCCTTC  -1.36
19. TTGTCTCCAGCTCACATTCCTC  -1.37
20. TTTGGATCACTTTGGACCCAGC  -1.41
21. TCGTTTTGGATCACTTTGGACC  -1.43
22. TATTGTCACCTTCCAACTGAAC  -1.49
23. TTCCTGGCTCTGCAGTTGGTAC  -1.83

What follows are sequences tested against FABP9 in the same assay as above. Conditions: shRNA.

In order of rising sensor-assay potency score (higher = more potent):
1. TAGTGTCCTGGAAAGAACTTTC  -1.06
2. TTACATTCCACTACCATTTTTT  -0.986
3. TGTCCTGGAAAGAACTTTCTGT  -0.208
4. TTCTTTTGATTGTTGTCTCTTT  -0.11
5. TTTCTTTTGATTGTTGTCTCTT  0.171
